# PubChem BioAssay (NCATS)
# Records with an inconclusive call do not appear. Entries that show only a call come without a potency. A number with no mark means an inactive call. Activity calls are given as the source filed them. The call rests on the fitted dose curve; in most records, active means well fitted curve in the direction sought with a large enough effect; inconclusive means small, poorly fitted or top-dose-only effect, or another doubt; inactive means no such curve, though single readings can be large; an effect the other way counts as inactive or inconclusive. Numbered stars: 1 amine (or outer) side, 2 acyl side, 3 side chain; on linkers, the order of the positions; unused ones are H or OH. Square brackets hold non-standard residues; d marks the D form. Peptide text beside a SMILES is read from it. * marks the point of attachment. ξ: configuration not given here. X9 = CCC(C)(N*)C(=O)C1CC[C@@H](C(=O)N[C@@H](Cc2ccccc2)C(=O)NCC(=O)O)N1; X8 = O=C([C@@H]1CC(O)CN1[*:1])[*:2]; aIle = CC[C@@H](C)[C@H](N)C(=O)O; Thr(3ξ) = CC(O)[C@H](N)C(=O)O; ξIva = CCC(C)(N)C(=O)O; Aib = CC(C)(N)C(=O)O
# Assays:
# [1] = target: Cellular tumor antigen p53 (Homo sapiens) (UniProt P04637); assay: Primary qHTS for small molecule compounds that upregulate eGFP-tagged delta133p53alpha (in N-terminal) cells. (AID 2060322); conditions: NCI-H358 eGFP-delta133p53alpha fluorescence, 24 h; activation: stronger effect = higher value; further: nearly all actives have a fitted effect of over 75% in size; further: potency means the concentration at half of the fitted maximal effect;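 on activation: cells pre-induced with doxycycline then dosed without doxycycline; series mostly up to about 56 µM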
# How it was run: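 NCI-H358 cells pre-induced 24 h with 10 ng/ml doxycycline for eGFP-delta133p53alpha, plated dox-free and exposed 24 h at 37C to titrated compounds. Fixed, Hoechst-stained; gated GFP peak intensity by laser scanning cytometry, normalized to DMSO (0%) and 57.5 uM 5-azacytidine (100%).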
# [2] = target: Aldehyde dehydrogenase, mitochondrial (Homo sapiens) (UniProt P05091); assay: qHTS for Inhibitors of the Aldehyde Dehydrogenase Family (ALDH2) Primary screen (AID 2061308); further: nearly all actives have a fitted effect of over 55% in size
# [3] = target: Retinaldehyde dehydrogenase 3 (Homo sapiens) (UniProt P47895); assay: qHTS for Inhibitors of the Aldehyde Dehydrogenase Family (ALDH1A3) Primary screen (AID 2061315)
# Chain of Cellular tumor antigen p53 (Homo sapiens) (P04637 whole entry, looked up): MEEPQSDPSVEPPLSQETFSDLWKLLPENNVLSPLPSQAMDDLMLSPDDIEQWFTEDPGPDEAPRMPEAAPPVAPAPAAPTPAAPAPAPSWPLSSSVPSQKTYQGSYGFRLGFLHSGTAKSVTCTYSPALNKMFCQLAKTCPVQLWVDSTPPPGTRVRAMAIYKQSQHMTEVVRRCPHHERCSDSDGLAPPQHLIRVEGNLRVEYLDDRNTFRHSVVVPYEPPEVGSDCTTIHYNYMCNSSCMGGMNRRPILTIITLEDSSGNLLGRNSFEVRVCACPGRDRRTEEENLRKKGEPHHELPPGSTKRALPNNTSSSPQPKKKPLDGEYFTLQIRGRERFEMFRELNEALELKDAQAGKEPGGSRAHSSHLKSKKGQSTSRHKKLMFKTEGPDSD
SMILES,activation [1] [%],"activity change, negative = inhibition [2]","activity change, negative = inhibition [3]",Potency [2],Potency [3],Potency [1]
CC[C@@H](C)[C@H](NC(=O)C(C)(C)NC(=O)[C@H](CCC(N)=O)NC(=O)C(C)(CC)NC(=O)[C@H](Cc1c[nH]c2ccccc12)NC(C)=O)C(=O)N[C@H](C(=O)NC(C)(C)C(=O)N[C@@H](CC(C)C)C(=O)NC(C)(C)C(=O)N1CCC[C@H]1C(=O)N[C@@H](CCC(N)=O)C(=O)NC(C)(C)C(=O)N1CC(O)C[C@H]1C(=O)NC(C)(CC)C(=O)C1CC[C@@H](C(=O)N[C@@H](Cc2ccccc2)C(=O)NCC(=O)O)N1)C(C)O (stereo partly drawn) (Ac-W[ξIva]Q[Aib][aIle][Thr(3ξ)][Aib]L[Aib]PQ[Aib][X8]-X9),3.57,-2.86% [at 11.2 µM],18.1% [at 11.2 µM],,,
CC1=C(C(=O)O)/C(=C/CO[C@@H]2O[C@H](COC(=O)/C=C/c3ccc(O)cc3)[C@@H](O)[C@H](O)[C@H]2O)C(O)C1 (stereo partly drawn),-17.6,,,inactive,inactive,
O=C(O)CC/C=C\C[C@H]1CO[C@@H](c2ccccc2Cl)O[C@H]1c1ccccc1O,-9.67,,,inactive,inactive,
COC(O)(CC(C)C)C1Oc2cc(C)[nH]c(=O)c2O1 (stereo not drawn),-26.7,,,inactive,inactive,
CC(C)(C)NS(=O)(=O)c1ccc(-c2ccc3[nH]nc(N)c3c2)cc1,0,,,inactive,inactive,
COc1cc(-c2cccc(O)c2)cc2c1OCO2,2.68,,,inactive,inactive,
CC(=O)CCC1=C(C)C(O[C@@H]2O[C@H](CO)[C@@H](O)[C@H](O)[C@H]2O)C(O)CC1(C)C (stereo partly drawn),-3.82,,,inactive,inactive,
O=C(OC1C[C@H]2CC[C@@H](C1)[N+]21CCCC1)C(O)(c1ccccc1)c1ccccc1 (stereo partly drawn),5.18,,,inactive,inactive,
C1CCC[C@H]2CCCN3CC[C@@H](CCCCCC[C@@H]4CCCN5CC[C@@H](CC1)O[C@@H]45)O[C@@H]23,-4.33,3.01% [at 0.092 µM],-7.72% [at 0.092 µM],,,
NCCCNc1ccc(Nc2nccc(Nc3cc(C4CC4)[nH]n3)n2)cc1,,,,inactive,inactive,1.51 µM (active)
CCC(C)/C=C(C)/C=C/C1=CC2=CC(=O)C3(C)OC(C)(O)C(C(=O)OC)C3C2=CO1 (stereo not drawn),,,,inactive,inactive,13.1 µM (active)
Cn1ccc(NC(=O)c2cc(Oc3ccc(C(=O)N4CCC4)c(F)c3)c3c(c2)OC(C)(C)C3)n1,-12.3,,,inactive,inactive,
C[C@@H]1O[C@@H](O[C@@H]2[C@@H](O)[C@@H](O)[C@H](O[C@@H]3[C@@H](O)[C@@H](O[C@]4(CO)O[C@H](CO)[C@@H](O)[C@@H]4OC(=O)/C=C/c4ccc(O)cc4)O[C@H](CO)[C@H]3OC(=O)/C=C/c3ccc(O)cc3)O[C@H]2C)[C@H](O)[C@H](O)[C@H]1O,3.82,,,inactive,inactive,
CO[C@H]1/C=C/C=C/C=C/C[C@H](OC(=O)[C@@H](C)NC(=O)C2CCCCC2)[C@H](C)[C@@H](O)/C(C)=C/CCc2cc(O)cc(c2)NC(=O)C1,,,,inactive,inactive,2.81 µM (active)
CC1(C)CC2C(O)C3=C(CC(C)(O)C2C1)C(=O)OC3 (stereo not drawn),-6.87,,,inactive,inactive,
C/C=C/[C@@H]1C=C[C@@H]2C[C@H](C)CC[C@H]2[C@]1(C)/C(O)=C1/C(=O)[C@@H](CO)N(C)C1=O,6.87,,,inactive,inactive,
CCCC(=O)NCCc1csc(-c2ccc(Cl)cc2)n1,1,,,inactive,inactive,
C=C1CC23CC1CCC2C12OC(=O)C(C)(C(O)C(O)C1O)C2C3C(=O)O (stereo not drawn),2.68,,,inactive,inactive,
C[C@]1(O)CC[C@@H]2C(C(=O)O)=CO[C@@H](O[C@@H]3O[C@H](COC(=O)c4ccc(O)cc4)[C@@H](O)[C@H](O)[C@H]3O)[C@@H]21,0.893,,,inactive,inactive,
CC(=O)O[C@H]1C[C@@]2(C)[C@@H](CC[C@H]3[C@@]4(C)C=CC(=O)[C@@H](C)[C@@H]4[C@H](O)C(=O)[C@@]32C)/C1=C(/CCC=C(C)C)C(=O)O,17.6,,,inactive,inactive,
C/C=C/C[C@@H](C)[C@@H](O)[C@H]1C(=O)N[C@@H](CC)C(=O)N(C)CC(=O)N(C)[C@@H](CC(C)C)C(=O)N[C@@H](C(C)C)C(=O)N(C)[C@@H](CC(C)C)C(=O)N[C@@H](C)C(=O)N[C@H](C)C(=O)N(C)[C@@H](CC(C)C)C(=O)N(C)[C@@H](CC(C)C)C(=O)N(C)[C@H](C(C)C)C(=O)N1C,11.5,,,inactive,inactive,
